The whole screen tested about 340,000 compounds, of which about 270 (0.079%) were called active. Only a selection was taken, and actives are over-represented in it overall. Values without a mark were called inactive.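 Rule for the calls: active = activation above a cutoff set at the mean over all compounds plus 3 SD (cut at about 18% in these data); inactive = the rest.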
target: cAMP-dependent protein kinase catalytic subunit beta (Homo sapiens) + cAMP-dependent protein kinase type II-beta regulatory subunit (Homo sapiens) (UniProt P22694+P31323); assay: compounds dissociating PKAc from R2B subunit – biochemical, fluorescence polarization, Cy5-IP20, human, primary screen (AID 504700); conditions: PKA-R2B holoenzyme dissociation, at 11.4 µM, active compounds read high, 0% DMSO only, 100% 113 µM cGMP, R2B truncated from residue 108, S112A mutant;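 note: higher means more holoenzyme dissociation and a rise in polarization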
Sequence (P31323 whole entry, looked up, other chains not shown, the tested form may be a part): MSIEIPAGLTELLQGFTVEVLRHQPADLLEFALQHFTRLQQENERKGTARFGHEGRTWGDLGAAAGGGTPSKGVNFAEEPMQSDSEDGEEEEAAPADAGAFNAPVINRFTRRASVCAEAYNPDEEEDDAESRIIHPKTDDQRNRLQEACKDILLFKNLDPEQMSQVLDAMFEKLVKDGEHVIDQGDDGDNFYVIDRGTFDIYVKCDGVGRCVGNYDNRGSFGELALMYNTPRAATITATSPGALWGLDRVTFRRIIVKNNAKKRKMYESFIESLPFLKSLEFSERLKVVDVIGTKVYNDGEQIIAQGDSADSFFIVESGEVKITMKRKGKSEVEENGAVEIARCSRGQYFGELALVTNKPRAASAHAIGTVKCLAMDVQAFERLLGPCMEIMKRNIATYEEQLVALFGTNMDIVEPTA

Compound | activation
C[C@H]1NS(=O)(=O)c2cc(Cl)ccc2O[C@@H]1c1ccccc1 | -0.08%
O=C(CCc1ccc(O)cc1)NN=Cc1cc(Br)ccc1O | -5.67%
CN1CCn2cnc(C(=O)NCC(=O)OC(C)(C)C)c2C1=O | 6.86%
Cc1ccc(CN(C)C[C@@H]2OCc3cnnn3CCCC(=O)N([C@@H](C)CO)C[C@H]2C)cc1 | -5.57%
CCOC(=O)c1cc(-c2sc(NC(=O)c3ccccc3)nc2C)n(Cc2ccccc2)n1 | -0.16%
CCc1c(N=O)c(-c2ccccc2)n(O)[n+]1[O-] | -1.7%
O=Nc1c(O)cc(O)c2ccccc12 | -0.7%
O=C(OCc1cn([C@H]2C[C@H](c3ccccc3)N(C(=O)c3cccs3)C[C@@H]2O)nn1)c1ccccc1 | 4.15%
O=C(COC(=O)CCc1c[nH]c2ccccc12)Nc1cccc(Cl)c1 | 1.73%
O=NN(CCCl)C(=O)NCCc1cccc[n+]1[O-] | -9.83%
COc1cc(NC(=O)C2=C(C)OCCS2)c(Cl)cc1C(=O)NCCCN1CCCC(C)C1 (stereo unspecified) | -6.54%
S=C(NN=Cc1ccccn1)Nc1ccccn1 | 12.6%
CNC(=O)c1ccc(CN(C)C(=O)c2cc(C3CC3)nc3c2cnn3C(C)C)cc1 | -10%
O=S(=O)(NCCNS(=O)(=O)c1ccccc1)c1ccccc1 | 21.6% (active)
CC(C)(C)c1ccc(C(=O)N2CCC(C(=O)N3CCCCC3)CC2)cc1 | 19.2% (active)
COc1ccc(OC)c(NC(=O)C2CCCN2S(=O)(=O)c2ccc3c(c2)CC(C)N3C(C)=O)c1 (stereo unspecified) | -3.21%
COc1ccc(CN2C(=O)C(CC(=O)NCCN3CCOCC3)CC(C(=O)N(C(C)C)C(C)C)=C2C)cc1 (stereo unspecified) | -6%
COc1ccc(NC(=O)CN(C)C(=O)c2cc(C)oc2C)cc1 | 7.31%

Compound | activation
CCN1C(=O)[C@H]2[C@@H](c3ccccc3)N[C@]3(CCCN(Cc4ccc(C)cc4)C3=O)[C@H]2C1=O | 0.79%
C[C@H](CO)N1C[C@H](C)[C@H](CN(C)C(=O)Nc2ccc3c(c2)OCO3)Oc2ncc(Br)cc2C1=O | 6.88%
COc1ccc2nc(-c3ccccn3)ccc2c1 | -2.17%
C[C@@H]1CN([C@@H](C)CO)C(=O)c2cc(NS(C)(=O)=O)ccc2O[C@@H](C)CCCCO[C@H]1CN(C)C(=O)Nc1ccc2c(c1)OCO2 | 3.71%
Cc1ccc(NC(=O)c2ccco2)cc1 | 4.37%
C[C@H](CO)N1C[C@H](C)[C@@H](CN(C)S(=O)(=O)c2ccc(F)cc2)OCc2cnnn2CCCC1=O | -2.57%
O=C(NCCc1cccc(F)c1)C1CC(O)CN1C(=O)Nc1ccccc1 (stereo unspecified) | -8.6%
O=c1[nH]c2ccccc2n1C1CCN(CCOc2ccccc2)CC1 | -11%
Cc1ccccc1NC(=O)Cc1nc(COC(=O)C(C)(C)Oc2ccc(Cl)cc2)cs1 | 3.15%
COc1ccc(C/C(C)=N/NC(=O)c2cc(C)oc2C)cc1 | -9.63%
O=C(c1ncn2c1c(=O)[nH]c1ccccc12)N1CCc2ccccc2C1 | 0.26%
C[C@@H]1CN([C@H](C)CO)C(=O)c2cc(Br)cnc2O[C@@H]1CN(C)Cc1cncnc1 | 2.5%
C=CCOc1cccc(C2C(C(=O)c3ccc(C)o3)=C(O)C(=O)N2CCN2CCOCC2)c1 (stereo unspecified) | 2.21%
N#CCSc1ccccc1NC(=O)CN1C(=O)NC(CCc2ccccc2)C1=O (stereo unspecified) | 0.61%
C[C@@H]1CN([C@H](C)CO)S(=O)(=O)c2ccc(C#C[C@@H](C)O)cc2O[C@@H]1CN(C)Cc1ccc(-c2ccccc2)cc1 | -12.3%
COc1ccc(C(CNC(=O)c2ccc(OCc3cscn3)cc2)N2CCCC2)cc1 (stereo unspecified) | 3.82%
CCCCN1C(=O)C(CC(=O)NCc2cccs2)CC(C(=O)N2CCOCC2)=C1C (stereo unspecified) | 3.17%
c1ccc(CNCc2ccc(CNCc3ccccc3)cc2)cc1 | -1.27%
